Bioassay records as filed in PubChem BioAssay.
RECQ1 inh-1 – RECQ1 (human) helicase inhibition; 240,000 compounds, 0.54% hits; P46063; Potency, µM (highest dose often 57.3 µM), without a hit: top-dose activity, negative = inhibition, hits mostly inhibitors; RECQ1 DNA unwinding, red fluorescence kinetic read;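 further: potency means the concentration at half of the fitted maximal effect; plate controls were vehicle for no effect and no enzyme for full effect; nearly all actives have a fitted effect of over 30% in size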
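50 nM RECQ1T1 preincubated 15 min with compound in Tris pH 8.0 buffer with MgCl2, DTT, Tween-20 and 2.5 ug/ml poly(dI-dC); started with 200 nM TAMRA/BHQ-2 forked duplex and 2 mM ATP. Unwinding read as fluorescence (525/598 nm), two reads 2 h apart.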
BLM inh – inhibitors of human Bloom syndrome helicase BLM; 350,000 compounds, 0.2% hits; Potency, µM (top dose mostly 56.1 µM), without a hit: at the highest dose activity change, negative = inhibition, most hits filed as inhibitors; P54132; recombinant BLM DNA unwinding, fluorescence dequenching;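 further: potency means the concentration at half of the fitted maximal effect; plate controls were vehicle for no effect and no enzyme for full effect; nearly all actives have a fitted effect of over 35% in size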
APE1 inh – blocks human APE1 abasic DNA cleavage; recombinant APE1, TAMRA/BHQ-2 abasic DNA cleavage fluorescence; 350,000 compounds, 0.35% hits; Potency, µM (titrated, usually from 65.8 µM), for the others: at the top dose activity change, negative = inhibition, hits mostly inhibitors; P27695;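 further: potency means the concentration at half of the fitted maximal effect; plate controls were vehicle for no effect and reference inhibitor for full effect; nearly all actives have a fitted effect of over 55% in size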
Target sequence (P27695 whole entry, looked up): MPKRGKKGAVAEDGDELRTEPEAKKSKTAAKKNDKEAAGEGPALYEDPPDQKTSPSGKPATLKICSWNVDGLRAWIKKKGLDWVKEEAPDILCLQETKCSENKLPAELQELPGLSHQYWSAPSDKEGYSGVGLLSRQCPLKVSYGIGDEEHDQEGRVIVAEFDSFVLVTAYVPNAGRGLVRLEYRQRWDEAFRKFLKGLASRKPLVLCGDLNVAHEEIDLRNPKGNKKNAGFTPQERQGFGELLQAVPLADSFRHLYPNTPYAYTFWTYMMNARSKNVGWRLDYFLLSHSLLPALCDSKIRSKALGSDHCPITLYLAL
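Step 1: APE1 (0.75 nM) with compound, 15 min RT. Step 2: add 50 nM fluorophore/quencher THF duplex. Step 3: three fluorescence reads 60 s apart (525/598 nm); read 3 minus read 1 = reaction progress.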
FEN1 inh – human FEN1 inhibition | P39748 | Recombinant FEN1 flap cleavage, fluorescence, 15 min | Potency, µM (highest dose often 114 µM), inactives show top-dose activity change, negative = inhibition, most hits filed as inhibitors | 390,000 compounds, 0.35% hits | AID 588795; further: potency means the concentration at half of the fitted maximal effect; on the % scale 0 is the no-effect control and ±100 the full control effect; nearly all actives have a fitted effect of over 65% in size
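Compounds are tested as a concentration series against 10 nM FEN1; after a 15 min room-temperature preincubation, 50 nM substrate starts cleavage, with plate reads at 0 and 15 min. Normalized responses are fitted by a Hill equation.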
PI5P4K alpha inh – blocks human PI5P4K alpha kinase activity; PI5P4Kalpha enzyme, ADP-Glo luminescence, 60 min; stronger effect = lower value; max response, %; 330,000 compounds, 1.2% hits; AID 652105; active means max response of -50% or lower; inconclusive means between -30% and -50%; inactive means -30% or higher; further: value at the top dose of about 77 µM; on the % scale 0 is the no-effect control and ±100 the full control effect
Target sequence (P48426 whole entry, looked up): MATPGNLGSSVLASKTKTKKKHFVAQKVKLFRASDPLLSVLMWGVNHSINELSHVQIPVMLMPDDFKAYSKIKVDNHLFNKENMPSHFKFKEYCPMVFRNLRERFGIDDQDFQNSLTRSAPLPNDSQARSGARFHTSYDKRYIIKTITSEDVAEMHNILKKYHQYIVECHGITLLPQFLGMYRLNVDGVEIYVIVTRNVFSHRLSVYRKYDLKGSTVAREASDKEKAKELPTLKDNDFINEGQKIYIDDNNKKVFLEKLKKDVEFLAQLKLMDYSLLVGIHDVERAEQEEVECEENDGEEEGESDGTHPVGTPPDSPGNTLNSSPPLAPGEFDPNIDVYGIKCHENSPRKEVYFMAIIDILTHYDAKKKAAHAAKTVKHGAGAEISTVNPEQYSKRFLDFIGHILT
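Quantitative HTS of the MLSMR library against PI5P4Kalpha with substrate. ATP added last at 5 microM final; room temperature, 60 minutes. Remaining ATP depleted, ADP converted and read as luminescence.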
GCN5L2 inh-1 – blocks human GCN5L2 histone acetyltransferase. Q92830. GCN5L2 HAT assay, ThioGlo1 CoA-SH fluorescence. Potency, µM (titrated, usually from 58.9 µM), for the others: at the highest dose activity change, negative = inhibition, actives largely listed as inhibitors. 390,000 compounds, 0.21% hits. AID 504327; further: potency means the concentration at half of the fitted maximal effect; on the % scale 0 is the no-effect control and ±100 the full control effect
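qHTS, 1536-well. 20nM enzyme, pH 7.5 HEPES/EDTA/Tween-20 buffer; 15 min compound preinc., RT. Start: 75uM H3(1-25), 70uM AcCoA, 50uM ThioGlo1. Read Ex340/Em540 at t=0 (autofluorescence flag) and t=20 min.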
RECQ1 inh-2 – confirmation of human RECQ1 helicase inhibitors; shares compounds with RECQ1 inh-1; recombinant RECQ1 DNA unwinding, red fluorescence; Potency, µM (titrated, usually from 119 µM), without a hit: at the top dose activity, negative = inhibition, hits mostly inhibitors; 1,100 compounds, 15% hits; further: potency means the concentration at half of the fitted maximal effect; on the % scale 0 is the no-effect control and ±100 the full control effect; nearly all actives have a fitted effect of over 50% in size
GCN5L2 inh-2 – confirmation of human GCN5L2 histone acetyltransferase inhibitors; shares compounds with GCN5L2 inh-1; GCN5L2 HAT, ThioGlo1 CoA fluorescence, 20 min; Potency, µM, actives largely listed as inhibitors; 140 compounds, 70% hits; AID 588347
ADP-Glo interf – counter-screen for PI5P4K inhibitors: ADP-Glo detection interference, no enzyme; shares compounds with PI5P4K alpha inh; ADP-Glo detection counter-screen, luciferase luminescence, no enzyme; Potency, µM (series often up to 76.9 µM), for inactives: at the top dose activity change, negative = inhibition, usual class: inhibitors; 1,100 tested, under 10 active
Numbers without * were called inactive; i = inactive; ? = inconclusive; . = not tested or not shown; [ ] = remark or other dose. In the library only some 1.5% were active in any assay of this set; here they are far more common. Unless noted, the call rests on the fitted dose curve; in most records, active means well fitted curve in the direction sought with a large enough effect; inconclusive means small, poorly fitted or top-dose-only effect, or another doubt; inactive means no such curve, though single readings can be large; an effect the other way counts as inactive or inconclusive.

SMILES	RECQ1 inh-1	BLM inh	APE1 inh	FEN1 inh	PI5P4K alpha inh	GCN5L2 inh-1	others
Cc1cc2nc(-c3ccc[nH]c3=O)[nH]c2cc1C	.	0%	29%	-4%	-20	28µM*	GCN5L2 inh-2=36*
Cc1ccc(-c2cnc(-c3ccncc3)o2)cc1	-15%	-1%	11%	-4%	2	?	GCN5L2 inh-2=18*
COc1ccccc1CNc1nc(NCCOc2ccccc2)c2sccc2n1	.	.	.	.	.	.	ADP-Glo interf=-6%
O=C(O)c1cc(N(Cc2ccccc2O)Cc2ccccc2O)ccc1O	?	-10%	?	?	.	.	RECQ1 inh-2=?
CCc1nnc(NC(=O)c2cc(-c3ccco3)nc3ccccc23)s1	?	-20%	?	?	-78*	-11%	RECQ1 inh-2=?;ADP-Glo interf=-6%
CCOC(=O)c1c(C)oc2c1c(C(c1ccncc1)N1CCOCC1)c(O)c1ccccc12 (stereo not drawn)	-9%	-9%	?	-20%	-22	-27%
O=C(O)c1ccc([N+](=O)[O-])c2c1C(=O)c1ccccc1C2=O	.	.	.	-10%	0	.
O=C(Nc1ccc(OC(F)F)cc1)c1nc(SCc2ccccc2F)ncc1Cl	.	.	.	-1%	.	.
O=C(NCc1ccco1)c1ccccc1	.	-3%	6%	8%	-4	-12%
Cc1oc(C)c2c(=O)ccc3c(c12)OC(N)=C(C#N)C3c1ccccc1Cl (stereo not drawn)	?	?	1%	-16%	?	-14%	RECQ1 inh-2=-21%
Cc1c2cnn(CC(=O)Nc3c(F)c(F)cc(F)c3F)c(=O)c2c(C)n1Cc1ccccc1F	25µM*	?	?	79µM*	-56*	13µM*	RECQ1 inh-2=?;GCN5L2 inh-2=20*;ADP-Glo interf=4%
CN=C1C=CC(=C(c2ccc(N(C)C)cc2)c2ccc(N(C)C)cc2)C=C1	.	?	.	.	.	-23%
O=C1c2ccccc2NC(c2ccc(O)cc2)N1Cc1ccco1 (stereo not drawn)	i	-17%	-3%	-17%	.	-14%
O=C(Nc1ccccc1C(=O)O)c1cccc(NC(=O)c2ccccc2Br)c1	.	1%	25%	-3%	?	-12%
CC(C)CCN1C(=O)c2ccc(C(=O)Nc3ccc(Br)cc3C(=O)O)cc2C1=O	.	-29%	-24%	-25%	?	35µM*	GCN5L2 inh-2=20*
COc1cccc(C(=O)Nc2cccc(C(=O)NC3=NN(c4c(Cl)cc(Cl)cc4Cl)C(=O)C3)c2)c1	32µM*	-26%	6%	?	-58*	?	RECQ1 inh-2=?;ADP-Glo interf=3%
c1ccc(Cc2nnc3sc(-c4ccco4)nn23)cc1	?	-16%	-8%	?	-51*	-11%	RECQ1 inh-2=?;ADP-Glo interf=2%
CCOC(=O)c1c(C)[nH]c(C(=O)OC(C(=O)N(C)C)c2ccccc2)c1C (stereo not drawn)	.	.	.	-10%	.	.
CCC1Cc2cc(O)ccc2C2=C1c1ccc(O)cc1CC2CC (stereo not drawn)	1%	-10%	-2%	.	.	0%
CCCCC1=CC2=CC(=O)C(C)(OC(=O)C3CCCC3)C(=O)C2=CO1 (stereo not drawn)	?	0%	1%	?	-73*	-4%	RECQ1 inh-2=79µM*;ADP-Glo interf=-9%
O=C(COc1ccccc1C(=O)Nc1ccccc1)Nc1cccc([N+](=O)[O-])c1	.	.	.	15%	.	.
Cc1nn(-c2ccccc2)c(Cl)c1C(=O)NCc1cccs1	?	-21%	0%	-14%	?	17%	RECQ1 inh-2=-22%
O=C(Nc1ccc(O)c(-c2nc3ccccc3o2)c1)C1(c2ccc(Cl)cc2)CCCC1	0%	-8%	4%	-5%	1	?	GCN5L2 inh-2=14*
CC(C)[C@H](NS(=O)(=O)c1ccc2c(c1)OCCO2)C(=O)OCC(=O)Nc1cc(Cl)ccc1Cl	50µM*	-6%	10%	8%	-8	-9%	RECQ1 inh-2=-16%
COC(=O)[C@@H]1CCCN1S(=O)(=O)Cc1ccccc1	.	.	.	-3%	.	.
SMILES	RECQ1 inh-1	BLM inh	APE1 inh	FEN1 inh	PI5P4K alpha inh	GCN5L2 inh-1	others
CCOC(=O)N1CCN(C(=O)CN2C(=O)/C(=C\c3cccc(OC)c3)SC2=S)CC1	.	.	.	-5%	.	.
CN=c1nc(-c2ccccc2)n(-c2ccccc2)s1	i	.	5%	?	-86*	2.2µM*	GCN5L2 inh-2=2.6*
Nc1c(N)c2ccccc2oc1=O	-7%	-4%	17%	6%	.	-11%
CN(C)Cc1c(O)c(Cl)cc2c3c(c(=O)oc12)CCCC3	1%	2%	-2%	-16%	?	?
Cc1ccc(S(=O)(=O)/N=C2/NC(=O)/C(=C/c3cccnc3)S2)cc1	-12%	-3%	5%	5%	?	-24%
CCN(CC)Cc1c(O)ccc2c(=O)c(Oc3ccccc3OC)coc12	-1%	1%	0%	-3%	-5	?	GCN5L2 inh-2=?
CC1=C(/C=C/C(C)=C\C=C\C(C)=C\C(=O)O)C(C)(C)CCC1	7%	3%	-2%	.	.	6%
CCN(CC)c1ccc2cc(NC(=O)CCC(=O)O)c(=O)oc2c1	-2%	2%	2%	-1%	.	20µM*	GCN5L2 inh-2=32*
O=C(NCc1ccco1)c1ccc(S(=O)(=O)N2CCOCC2)cc1	?	-27%	32µM*	-1%	-53*	-28%	RECQ1 inh-2=-20%;ADP-Glo interf=0%
O=C(CSc1nnc(-c2ccco2)c(-c2ccco2)n1)Nc1ccccc1	10µM*	14µM*	14µM*	?	-84*	?	RECQ1 inh-2=-26%;GCN5L2 inh-2=26*
CC(=O)c1sc2nc(-c3ccco3)ccc2c1N	3.5µM*	?	3.2µM*	?	-61*	?	RECQ1 inh-2=-21%;ADP-Glo interf=1%
C#CCN(Cc1ccc(OC)cc1)S(=O)(=O)C=C	.	.	.	-20%	.	.
